# Shown are actives, neighbours in structure and some others; about 5.6% of the full set was active somewhere.
# PKM2 act – PKM2 (human) enzyme activation. 260,000 compounds, 0.34% hits. purified PKM2, Kinase-Glo ATP luminescence, activation; response scale: 0% is enzyme alone, no compound. AID 1631. Potency, µM (top dose mostly 57.5 µM), for inactives: top-dose activation, usual class: activators; also: potency is read from the fitted curve at half-maximal effect; nearly all actives have a fitted effect of over 55% in size
# Target sequence (P14618 whole entry, looked up): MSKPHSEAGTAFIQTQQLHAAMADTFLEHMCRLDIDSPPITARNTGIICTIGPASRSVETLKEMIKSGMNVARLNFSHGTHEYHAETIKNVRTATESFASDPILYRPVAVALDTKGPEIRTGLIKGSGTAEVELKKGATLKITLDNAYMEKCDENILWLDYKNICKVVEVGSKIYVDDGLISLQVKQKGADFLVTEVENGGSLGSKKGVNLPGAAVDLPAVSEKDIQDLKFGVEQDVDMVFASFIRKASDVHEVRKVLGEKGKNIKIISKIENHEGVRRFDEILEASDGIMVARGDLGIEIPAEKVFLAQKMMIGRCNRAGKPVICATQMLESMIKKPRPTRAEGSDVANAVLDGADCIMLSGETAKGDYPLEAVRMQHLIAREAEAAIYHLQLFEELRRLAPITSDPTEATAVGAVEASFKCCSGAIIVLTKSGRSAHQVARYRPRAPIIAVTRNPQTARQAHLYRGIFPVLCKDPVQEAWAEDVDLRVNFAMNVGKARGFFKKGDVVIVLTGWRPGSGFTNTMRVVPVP
#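 Purified hPK-M2 (>95%) run at intermediate activity with 0.1 mM ADP and 0.5 mM PEP in 50 mM imidazole pH 7.2, KCl, MgCl2; 1 h room temperature. ATP formed read by Kinase-Glo luminescence; normalized to uninhibited and no-enzyme controls.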
# CtBP-E1A blk – inhibitors of CtBP/E1A interaction; AlphaScreen GST-E1A/His-CtBP binding, 1536-well; stronger effect = lower value; activity change, % (no concentration beside the values); 340,000 compounds, 0.49% hits; AID 651724; in the data active = activity change below about -65%; inconclusive = mostly about -30% to -63%
#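 AlphaScreen with 125 nM GST-E1A and 125 nM His-CtBP (5X stocks) in Tris pH 8.0, 300 mM NaCl, BSA, Tween 20, TCEP. Compounds preincubated 2 h at 37 deg C, then glutathione donor/nickel acceptor beads added for 1 h at 37 deg C in dark.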
# VP16 counter – counter-screen for ROR gamma inhibitors: Gal4-VP16 reporter | Drosophila S2 Gal4-VP16 UAS-luciferase, luminescence, 20 h | Potency, µM (titrated, usually from 53.6 µM), for inactives: at the highest dose activity, negative = inhibition, actives largely listed as inhibitors | 310,000 compounds, 3.5% hits | AID 2546;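 also: Gal4-VP16 expression switched on by copper sulfate through the metallothionein promoter; potency is read from the fitted curve at half-maximal effect; nearly all actives have a fitted effect of over 50% in size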
# RORgamma inh – inhibitors of mouse ROR gamma transcriptional activity. P51450. Drosophila S2 Gal4-RORgamma UAS-luciferase reporter, 20 h. Potency, µM (top dose mostly 53.6 µM), for the others: at the highest dose activity change, negative = inhibition, actives largely listed as inhibitors. 310,000 compounds, 5.4% hits. AID 2551; also: potency is read from the fitted curve at half-maximal effect; nearly all actives have a fitted effect of over 60% in size
#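 Compounds are pin-transferred onto Drosophila Schneider cells expressing a copper-inducible Gal4–ROR gamma transactivation domain fusion. After 1 hr, copper sulfate is added to 700 uM final; luciferase is read 20 hr later.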
# Six1-Eya2 blk – Six1/Eya2 interaction inhibition. AID 651725. AlphaScreen GST-Six1/His-Eya2 binding, biochemical; stronger effect = lower value. Q15475+O00167. 360,000 compounds, 0.56% hits. activity change, % (test concentration not listed); in the data active = activity change below about -65%; inconclusive = mostly about -30% to -63%
#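 Compounds are tested against tagged Six1 and Eya2 proteins bridged by glutathione donor and nickel acceptor beads; after a one-hour incubation at 37 °C without light, AlphaScreen emission is recorded.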
# Starred values were filed as active, the others as inactive; ? = inconclusive; · = no result shown; [ ] = another dose, or the depositor's remark. Unless noted, calls follow the shape of the dose curve; as a rule, active = well fitted curve in the direction sought with a large enough effect; inconclusive = small, poorly fitted or top-dose-only effect, or another doubt; inactive = no such curve, though single readings can be large; an effect the other way counts as inactive or inconclusive. % is scaled to controls: 0 for no effect and ±100 for the full control effect.
SMILES,PKM2 act,CtBP-E1A blk,VP16 counter,RORgamma inh,Six1-Eya2 blk
O=C1CCCCC2CCCCN12 (stereo not drawn),·,·,10.8%[96.6 µM],26.4%[96.6 µM],·
Cc1csc(SCC(=O)Nc2ccccc2C)n1,·,-2.8,·,·,1.5
CCOC(=O)c1c(C)[nH]c(C(=O)N/N=C/c2ccc(OC)c(OC)c2)c1C,·,·,-7.4%,-34.3%,-0.9
O=C(NCC1OCCCN1S(=O)(=O)c1cc(F)ccc1F)C(=O)NC1CCCCC1 (stereo not drawn),0.0%,7.0,-2.2%,40.1%,5.8
COc1ccc(-c2cn[nH]c2-c2ccc(OCC(=O)NN)cc2O)cc1OC,·,-1.5,7.1%,?,-5.8
CCOc1ccc(N(CC(=O)NCc2ccc(OC)cc2)S(C)(=O)=O)cc1,-10.3%,·,3.1%,42.6%,-1.9
CC(c1n[nH]c(=S)n1-c1ccccc1)N1CCCCC1 (stereo not drawn),0.4%,6.3,-9.7%,10µM*,-0.2
CC(=O)c1c(C)[nH]c(=S)c(C#N)c1-c1ccc(Cl)cc1,1.4%,3.2,?,?,2.6
O=C(COc1ccc(Cl)cc1)OCC(=O)N1CCOCC1,·,4.5,·,·,3.4
Cc1ccccc1OCc1nnc(SCC(=O)O)n1-c1cccc(Cl)c1,-0.5%[11.5 µM],-10.5,-0.5%,10.2%,-1.8
C=CCOc1c(Br)cc(CNn2c(C)n[nH]c2=S)cc1OC,-10.4%,-1.1,?,?,0.0
CC(C)[n+]1ccn(C2=C([O-])c3ccccc3C(=O)/C2=N\S(=O)(=O)c2ccccc2)c1,-3.7%,-7.1,?,-37.6%,-3.7
CCCc1ccc(Oc2cn[nH]c2-c2ccc(O)cc2O)cc1,-1.2%,-7.9,-26.8%,15.8µM*,-4.7
O=C(/C=C\c1ccccc1OC(=O)c1ccccc1F)c1cc2ccccc2o1,7.2%,-21.0,0.316µM*,?,-11.8
COc1cccc(CNC(=S)Nc2cccc(Cl)c2C)c1,1.4%,3.7,3.55µM*,5.01µM*,-6.8
Cc1ccsc1C1C=C(c2cccc(Br)c2)Nc2ncnn21 (stereo not drawn),1.7%,-1.3,?,7.94µM*,-2.6
CC(C)(CO)CNC(=O)CCc1nnc(-c2ccc(-c3ccccc3)cc2)o1,0.2%,-7.1,-15.4%,-42.8%,2.2
FC(F)(F)c1ccccc1-n1c(CN2CCCCC2)n[nH]c1=S,-7.0%,-14.4,-25.8%,11.2µM*,1.4
O=C(NCCCN1CCCC1=O)c1c(O)nc2sccn2c1=O,·,-17.8,·,·,-1.7
Cc1cccc(NC(=S)NCc2ccco2)c1C,12.2%,-19.7,11.2µM*,7.94µM*,-13.1
Cc1c(C(=O)OCC(C)C)[nH]c2c1C(=O)CC(c1ccco1)C2 (stereo not drawn),?,-3.8,1.1%,?,-15.3
Cc1nc(C(=O)NNC(=O)c2c(-c3c(Cl)cccc3Cl)noc2C)cs1,-0.7%,0.0,8.91µM*,2.82µM*,6.0
Cc1cc(C)n2cc(CSc3nnnn3-c3ccccc3C)nc2n1,14.1µM*,-3.4,-4.5%,-13.1%[10 µM],-3.5
C/C(=N\NC(=O)c1ccc(C)cc1C)c1ccc2c(c1)OCO2,0.3%,-20.8,12.9%,-39.7%,2.2
NC(COCc1ccccc1)c1csc(Nc2ccc(C(F)(F)F)cn2)n1 (stereo not drawn),·,-22.3,·,·,-5.2
SMILES,PKM2 act,CtBP-E1A blk,VP16 counter,RORgamma inh,Six1-Eya2 blk
CCC(=O)NC(=S)Nc1cccc(NC(=O)c2ccccc2)c1,-6.9%,9.0,?,5.01µM*,27.8
COc1ccccc1-n1c(=O)c(C#N)c(-c2ccc([N+](=O)[O-])cc2)c2cc(C(=O)c3cc(F)ccc3O)cnc21,-1.2%,-9.9,0.9%,22.4%,3.8
O=C(COc1ccccc1)N1CCN(S(=O)(=O)c2cccs2)CC1,7.94µM*,-3.8,3.7%,?,1.7
Cc1ccccc1-n1c(-c2ccncc2)n[nH]c1=S,0.3%,-2.2,-18.0%,12.6µM*,3.8
CCCCNC(=O)C(NC(=O)c1ccc(-c2ccccc2)cc1)C(=O)c1ccccc1 (stereo not drawn),·,-1.6,·,·,4.9
S=C1SCN(Cc2cccnc2)CN1Cc1cccnc1,2.5%,0.5,5.62µM*,0.631µM*,3.2
COc1ccc(C2CC(C(F)(F)F)n3nc(C(=O)N(C)Cc4cn(C)nc4C)c(Cl)c3N2)cc1 (stereo not drawn),1.8%,-0.5,2.1%,?,-0.9
COc1ccc(C(=O)CSc2nnc3ccc(-c4ccccn4)nn23)cc1,10.1%,-1.5,-13.9%[10 µM],2.9%,5.9
Cc1ccc(C(=O)N/N=C/c2cc(Br)ccc2O)cn1,-2.6%,-90.8*,1.12µM*,2.51µM*,-89.3*
Cc1ccccc1-n1c(C)cc(/C=N/Nc2ccc([N+](=O)[O-])cn2)c1C,0.0%,-6.2,5.62µM*,6.31µM*,-9.1
CCCCCCN1C=CC=C/C1=C\C=C(C#N)C#N,0.8%,-23.1,-5.1%,6.8%,-18.6
Clc1cnc(N/N=C/c2ccco2)c(Cl)c1,9.3%,-3.6,12.6µM*,5.62µM*,5.1
COC(=O)CC(NC(=O)CN1CCN(c2ccc(F)cc2)CC1)c1cccc(F)c1 (stereo not drawn),·,-1.7,-6.2%,3.1%,7.0
Cc1ccc(OCCn2cc(/C=N/NC(=O)c3ccncc3)c3ccccc32)cc1,-0.1%,-24.3,11.2µM*,5.01µM*,-15.2
CC(=O)c1cccc(NC(=S)Nc2cccc3ccccc23)c1,-0.5%,-6.0,11.2µM*,12.6µM*,-8.4
C/C(=N/NC(=O)c1ccc(C(C)(C)C)cc1)c1ccccn1,·,-1.2,·,·,-88.2*
c1ccc(-c2nc(NCCCn3ccnc3)c3oc4ccccc4c3n2)cc1,5.6%,-68.1*,1.8%,-25.5%,?
O=C(N/N=C/c1ccccc1)C(=O)N/N=C/c1ccccc1,-10.3%,1.8,-4.8%,-36.6%,4.3
Cn1c(N/N=C/c2ccccc2)nc2sc3c(c2c1=O)CCC3,10.6%,?,7.08µM*,1.58µM*,-70.9*
c1ccc2sc(SSc3nc4ccccc4s3)nc2c1,·,·,?,12.6µM*,·
Cc1cc(NS(=O)(=O)c2ccc(NC(=O)c3ccc([N+](=O)[O-])cc3)cc2)nc(C)n1,·,1.9,·,·,-0.8
CC1CC(C)(C)CC2(C1)NC(=S)N(c1ccccc1)N2 (stereo not drawn),1.3%,5.5,?,7.08µM*,2.8
COC(=O)C(NC(=O)COc1ccccc1)(Nc1nc2c(s1)CCCC2)C(F)(F)F (stereo not drawn),1.3%,-5.4,20µM*,?,-4.4
O=C(N=Nc1c(O)n(C2OC(=O)c3ccccc32)c2ccccc12)c1ccc(O)cc1 (stereo not drawn),-1.3%,1.3,2.82µM*,2.82µM*,26.9
COc1ccc(NC(=O)c2ccccn2)cc1,-65.5%,10.5,11.2µM*,7.94µM*,-16.1
C=CCn1c(CCCOc2ccc(Cl)cc2Cl)n[nH]c1=S,-7.7%,14.7,5.62µM*,3.55µM*,5.7
Cc1ccc(C(=O)NNC(=O)c2cccc(Br)c2)cc1,-5.8%,0.0,0.0%,14.5%,-0.6

# High-throughput results deposited in PubChem BioAssay by National Center for Advancing Translational Sciences (NCATS).
